# Screening results from PubChem BioAssay.
# Shown are actives, neighbours in structure and some others; about 4.5% of the full set was active somewhere.
# ZTA counter: ZTA (EBV) inhibition in EBNA-1 counter-screen. ZTA-DNA binding, fluorescence polarization. inhibition, % at 11 µM. P03206. hit rate 0.15% among 320,000; in the data active = inhibition above about 33%
# TPT1 inh: C. albicans TPT1 enzyme inhibition; recombinant caTPT1, FP RNA substrate dephosphorylation; inhibition, % at 5 µM; hit rate 0.81% among 300,000;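 active = inhibition above the mean of all tested compounds plus 3 SD, set per screening campaign, cut at about 24% in these data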;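 also: plate controls were DMSO alone for no effect and ferristatin control at 100 nM for full effect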
# NR3A LBD binder: modulates the human NR3A ligand-binding domain | NR3A LBD differential scanning fluorimetry, Tm shift; 0% = protein alone, 100% = glycine-bound protein | Tm shift relative to glycine control, % at 25 µM | hit rate 2.5% among 340,000;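 active = melting temperature shift of at least 10% of the positive control shift, at one fixed dose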
# EBNA-1 inh: blocks EBNA-1 binding to DNA; EBNA-1 DNA binding, fluorescence polarization; hit rate 0.34% among 300,000; inhibition, % at 14.8 µM; in the data active = inhibition above about 28%
# Rpn11 block: Rpn11 (human) deubiquitinase inhibition | AID 588493 | O00487 | hit rate 0.59% among 360,000 | human 26S proteasome, Ub4-pepOG fluorescence polarization; 20S core pre-blocked with epoxomicin | inhibition, % at 20 µM;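 active = inhibition at 20 µM, scaled to each plate's controls, above about 33%, limit read from the data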
# dFosB act: activators of mouse delta FosB homodimer; P13346; purified delta FosB, TAMRA-CDK5 oligo fluorescence polarization; percent of positive-control signal above neutral wells; activation, % at 25 µM; hit rate 0.99% among 340,000;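 active = mean activation above about 17%, with every replicate also reaching it, limit read from the data, passing the limit was not always enough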
# Target sequence (P13346 whole entry, looked up): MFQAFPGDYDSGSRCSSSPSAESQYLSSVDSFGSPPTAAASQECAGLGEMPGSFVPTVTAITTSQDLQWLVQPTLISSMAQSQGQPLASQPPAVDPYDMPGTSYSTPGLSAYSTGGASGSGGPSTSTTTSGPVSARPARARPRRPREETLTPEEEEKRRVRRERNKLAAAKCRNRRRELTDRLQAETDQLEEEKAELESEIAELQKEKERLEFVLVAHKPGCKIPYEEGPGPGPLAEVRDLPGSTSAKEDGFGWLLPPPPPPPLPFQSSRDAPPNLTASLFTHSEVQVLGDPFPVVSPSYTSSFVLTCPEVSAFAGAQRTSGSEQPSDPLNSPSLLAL
# TPT1 inh confirm: TPT1 (C. albicans) inhibition, confirmation; shares compounds with TPT1 inh; recombinant caTPT1, fluorescence polarization, RNase T1 coupled; inhibition, % at 5 µM; hit rate 74% among 2,400;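 active = inhibition above the primary screen limit, the mean inhibition of all tested compounds plus 3 SD, cut at about 25% in these data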
# RNase T1 counter: counter-screen for TPT1 inhibitors: inhibitors of Aspergillus oryzae RNase T1 | RNase T1 cleavage, fluorescence polarization, 1536-well | inhibition, % at 5 µM | hit rate 83% among 2,400 | AID 2153 | shares compounds with TPT1 inh;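 active = inhibition above the solvent-only control well mean plus 3 SD, limit set per screening run, cut at about 23% in these data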;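 also: plate controls were DMSO wells with enzyme for no effect and wells without RNase T1 for full effect; inhibitors block cleavage so intact labeled substrate keeps polarization high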
# An asterisk follows results filed as active; x = not tested or not shown.
SMILES,ZTA counter,TPT1 inh,NR3A LBD binder,EBNA-1 inh,Rpn11 block,dFosB act,TPT1 inh confirm,RNase T1 counter
CCn1c(C)nc2cc(C(=O)N/N=C/c3ccc(O)c(O)c3O)ccc21,x,x,-1,x,-4,-12,x,x
CC1(c2ccc(OC(F)F)cc2)NC(=O)N(CC(=O)Nc2ccccc2)C1=O (stereo not given),7,1,0,-4,0,-2,x,x
CCCCNS(=O)(=O)c1cccc(NC(=O)[C@H]2C[C@H](O)[C@@H](CO)O2)c1,x,x,x,x,-4,x,x,x
COc1cc2c(cc1OC)C(c1cc3cccc(C)c3[nH]c1=O)N(C(=O)c1ccco1)CC2 (stereo not given),7,-7,x,3,-9,-8,x,x
O=C(NCCCN1CCOCC1)c1ccc(Cl)c([N+](=O)[O-])c1,5,-2,1,0,3,x,x,x
CCOC(=O)/C(=C/C1=CC(=C/N(C)C)/C(=O)O1)C(C)=O,2,124*,0,-1,x,6,140*,138*
Cc1ccccc1-n1c(O)c(/C=C/C=Nc2ccccc2)c(=O)[nH]c1=O,-7,154*,-5,-2,x,1,168*,157*
CCOC(=O)c1c(-c2ccccc2)csc1NC(=O)/C(C#N)=C/c1ccc(O)c(OC)c1,15,178*,27*,8,x,-15,192*,174*
N#Cc1c(NCc2ccccc2)ccnc1Cl,-2,0,-2,-4,-3,-1,x,x
CCOC(=O)c1sc(NC(=O)CSc2n[nH]c(-c3ccncc3)n2)c(C#N)c1C,-27,0,-4,-1,2,-14,x,x
CCCc1c(C(=O)N/N=C/c2c[nH]c3ccccc23)nnn1-c1nonc1N,x,x,x,x,8,x,x,x
CC(NC(=O)OCc1ccccc1)C(=O)NCC1CCCO1 (stereo not given),-18,-2,-1,-1,-5,-2,x,x
N#Cc1ccc(Cl)cc1NC(=O)COC(=O)[C@H](CCC(N)=O)NC(=O)c1ccc(F)cc1,12,-1,-2,-4,1,-9,x,x
CCCc1cc(C(=O)Cc2ccc(C(=O)OCC)o2)c(O)cc1O,2,24*,-6,-11,27,-23,20,30*
CN1C/C(=C\c2ccc(N3CCOCC3)cc2)C(=O)/C(=C/c2ccc(N3CCOCC3)cc2)C1,-5,63*,-3,-4,x,-11,89*,94*
COc1ccc(S(=O)(=O)N2CCOCC2)cc1NC(=O)CSc1ccc(F)cc1,-8,x,2,x,1,-6,x,x
CC1(C)CC(=O)C2=C(C1)OC(N)=C(C#N)C21CCN(Cc2ccccc2)CC1,9,27*,0,-5,-15,-7,22,32*
CCn1cc(C(=O)O)c(=O)c2cnc(N3CCN(C(=S)Nc4ccccc4C(F)(F)F)CC3)nc21,-13,1,-2,-5,-6,-13,x,x
COc1ccc(/C=C2\CCC/C(=C\C=N\N(C)C)C2=O)cc1,-3,37*,0,-15,x,3,45*,55*
Cc1ccc(CNC(=O)C2CC(=O)N(c3ccc(OCC(=O)N4CCCC4)cc3)C2)cc1 (stereo not given),-7,31*,0,-20,1,-10,5,10
N#Cc1cc(Sc2ccccn2)c([N+](=O)[O-])cc1C#N,-6,38*,-2,-8,57*,-9,36*,45*
CCN(CC)c1ccc(/C=N/NC(=O)c2cccc(S(=O)(=O)Nc3ccccc3OC)c2)c(O)c1,6,55*,14*,-8,x,-19,78*,87*
CC(NS(=O)(=O)c1ccc([N+](=O)[O-])cc1)C(c1cccs1)N1CCOCC1 (stereo not given),5,36*,-2,-9,1,1,6,11
CN(CC(=O)Nc1ccc(F)cc1)C(=O)COC(=O)/C=C/c1cccs1,-5,0,-2,5,-4,1,x,x
CCN1/C(=C2\SC(=S)N(Cc3ccccc3)C2=O)Sc2ccccc21,2,7,-1,0,19,-8,x,x
